Compound activity (PubChem)
In the library only some 3.4% were active in any assay of this set; here they are far more common.
TEAD-YAP inh: TEAD-YAP interaction inhibition, primary screen, TEAD-YAP interaction inhibitor project, luminescence, HEK-TIYL cells; inhibition, % at 9.12 µM; 640,000 compounds, 1.4% hits; TEAD-Gal4/YAP UAS-luciferase luminescence; in the data active means inhibition above about 32%;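 further: 0% = median of test compound wells and 100% = reference inhibitor wells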
FBW7 act: FBW7 E3 ligase activators, primary screen, biochemical, AlphaScreen, human. F-box/WD repeat-containing protein 7 (Homo sapiens), Q969H0. normalized activity (activation), % at 26.1 µM. AlphaScreen FBW7–phospho-cyclin E peptide binding, activator screen. 650,000 compounds, 0.13% hits; in the data active means normalized activity above about 1.9%;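 further: purified mutant Fbw7 with reduced substrate affinity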
MITF inh: MITF inhibitors, primary screen, biochemical, AlphaScreen, human | Microphthalmia-associated transcription factor (Homo sapiens), O75030 | AlphaScreen MITF homodimerization, bead proximity signal | inhibition, % at 2.6 µM | 650,000 compounds, 0.91% hits; in the data active means inhibition above about 50%;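 further: 0% = vehicle wells with protein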
GPR151 activ: activators of human GPR151, primary screen, cell-based, PathHunter beta-arrestin, luminescence. G-protein coupled receptor 151 (Homo sapiens), Q8TDV0. PathHunter beta-arrestin GPR151 cells. activation, % at 11.2 µM. 650,000 compounds, 1% hits; in the data active means activation above about 4.9%;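 further: 0% = median of compound wells and 100% = cells with positive control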
An asterisk follows results filed as active.

SMILES	TEAD-YAP inh	FBW7 act	MITF inh	GPR151 activ
CCOC(=O)c1ccc(NC(c2ccc(O)cc2O)P(=O)(OCC)OCC)cc1 (stereo not given)	-7	1	52*	-1
Cc1no[n+]([O-])c1COc1ccccc1C=C1C(=O)NC(=O)NC1=O	-3	0	13	1
CC(C)Oc1ccc(-c2cc(C(=O)N/N=C/c3ccccc3O)[nH]n2)cc1	65*	0	9	0
CCn1c2ccccc2n2c(=O)n(CC(=O)N3CCN(C(C)=O)CC3)nc12	-1	0	-9	5
O=C(c1ccc(F)cc1)N1CCN(Cc2ccc(Cl)cc2)CC1	16	0	50	-1
Cc1ccc(S(=O)(=O)N/N=C/c2sc3ccccc3c2O)cc1	51*	0	22	-1
Cn1ccnc1C(NC(=O)Cc1ccc(O)cc1)c1ccccc1 (stereo not given)	-10	0	-1	0
CC1=NNC(=O)C1CCC(=O)N/N=C\c1c2ccccc2cc2ccccc12 (stereo not given)	-1	0	-12	2
CCC1CCCCN1C(=O)COC(=O)c1cc(=O)c2ccccc2o1 (stereo not given)	15	0	-8	2
NC(=O)c1ccccc1Nc1cc(NC(=O)Cc2ccc(F)c(F)c2)ncc1Cl	83*	0	10	-1
CC[C@H](C)[C@H](NC(=O)c1cccc(OC2CCN(S(C)(=O)=O)CC2)c1)C(=O)OC	10	0	-5	2
O=C(NCC1(c2cccs2)CC1)c1ccc(Br)o1	8	0	8	1
COc1ccc(Cl)cc1NC(=O)COc1cccc(Br)c1	0	0	-5	0
O=C(C1CCN(Cc2ccccc2O)CC1)N1CCc2ccccc2C1	15	0	38	0
CCC1Sc2ccccc2N(CC(=O)NCCc2ccc(OC)c(OC)c2)C1=O (stereo not given)	5	0	12	-1
CCn1c(Cc2ccccc2)nnc1SCC(=O)NC(C)(C)C	-17	0	-2	2
O=C(c1ccc(-n2cccc2)cc1)N1CCN(Cc2csc(-c3ccccc3)n2)CC1	60*	-1	42	0
CCN1C(=O)S/C(=C/c2cc(C)n(-c3ccc(O)cc3)c2C)C1=O	80*	0	4	0
Cc1ccc(NC(=O)C2C3C=CC4(O3)C2C(=O)N(CCC2=CCCCC2)C4C(=O)NC2CCCCC2)cc1 (stereo not given)	-8	0	-3	0
Cc1cc(NC(=O)CSc2nc3ccccc3c(=O)n2CCCN2CCC(C)CC2)n[nH]1	85*	0	0	-1
COc1ccccc1NCC(O)Cn1ccc2ccccc21 (stereo not given)	-4	-1	69*	-1
COc1ccc(-c2ncc(C(=O)NCCN(C(C)C)C(C)C)s2)cn1	8	0	-6	1
Cc1cc2ncn(C(=O)c3c(-c4c(Cl)cccc4Cl)noc3C)c2cc1C	-10	2.4*	9	0
CCOC(=O)c1c(NC(=O)c2cc(-c3cccc(OC)c3)on2)sc(C(C)=O)c1C	-2	0	10	0
O=C(c1cc(-c2ccc3c(c2)OCO3)nc2ccccc12)N1CCCC1	-17	0	-2	3
SMILES	TEAD-YAP inh	FBW7 act	MITF inh	GPR151 activ
Cc1cnc(Cl)nc1NCCc1ccc(O)cc1	0	0	-2	1
CC(=O)Nc1cnc(NC(=O)c2ccc(Cl)cc2)cc1C	52*	0	-2	0
CN1CCN(CCCOc2ccc(Cc3ccccc3)cc2)CC1	4	0	-4	0
O=C(Nc1cc(=O)[nH]c(=O)[nH]1)c1cccc(Cl)c1	40*	0	-5	-2
N=c1c2c(-c3ccccc3)c(-c3ccccc3)n(Cc3ccco3)c2ncn1CCO	68*	0	15	-2
CCN(CC)c1ccc(/C=N/Nc2ncnc(N)c2[N+](=O)[O-])cc1	91*	-1	-13	-9
O=C(CCCCn1c(=O)c2ccccc2n(Cc2ccc(F)cc2Cl)c1=O)NCc1cccs1	-6	0	-7	-1
CCNC(=O)/C(C#N)=C/c1c(Oc2cc(C)ccc2C(C)C)nc2ccccn2c1=O	46*	0	6	-6
O=C(Cc1noc2ccccc12)Nc1cccc(-c2ccc(N3CCCC3)nn2)c1	48*	0	6	0
Cc1ccc(C)c(OCC(=O)Nc2nc(-c3ccccc3)cs2)c1C	2	0	15	-1
CC(=O)Oc1ccc2cc(NC(=O)c3cccc(C)c3)c(=O)oc2c1	38*	0	4	-3
Oc1ccc(CCNc2nc(Nc3ccccc3)nc3c2ncn3-c2ccccc2)cc1	13	0	-1	-2
